Drawing on PubChem BioAssay (EPA / NIEHS), this text covers outcome and AC50 for 6 compounds.

Records with an inconclusive call do not appear. More than one record can exist for a structure, and the calls need not agree. Active and inactive are the calls of the source. The calls were made as follows, unless noted: active = hit-call score of the fitted dose curve at least 0.9, where 1 is the maximum; inactive = score below 0.9.

Test [1] addresses human Retinoic Acid Receptor gamma (RARg), RARG (gene 5916) (UniProt P13631). Kind of test: ATG_RARg_TRANS: Attagene TRANS-FACTORIAL HepG2 Assay for human Retinoic Acid Receptor gamma (RARg) (AID 2283009; active = hit-call score of the fitted dose curve at least 0.9, where 1 is the maximum). The procedure, abridged:
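Gain-of-signal relative to DMSO is reported from fluorescent capillary electrophoresis of RT-PCR reporter products. These came from HepG2 cells expressing transfected RARg-GAL4 chimeras with UAS reporters, harvested 24 h after dosing.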

Test [2] deals with Retinoic acid receptor RXR-alpha (Homo sapiens) (UniProt P19793). Put plainly: ATG_RXRa_TRANS: Attagene TRANS-FACTORIAL HepG2 Assay for human Retinoid X Receptor alpha (RXRa) (AID 2283012; active = hit-call score of the fitted dose curve at least 0.9, where 1 is the maximum). The essentials: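 Chimeric NR-GAL4 trans-activation in HepG2, 24 h treatment; reporter transcripts quantified by fluorescence on capillary electrophoresis, analysed for upward change from DMSO.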

For test [3], the target named is human Retinoid X Receptor beta (RXRb), RXRB (gene 6257) (UniProt P28702). Kind of test: ATG_RXRb_TRANS: Attagene TRANS-FACTORIAL HepG2 Assay for human Retinoid X Receptor beta (RXRb) (AID 2283013; active = hit-call score of the fitted dose curve at least 0.9, where 1 is the maximum). The essentials: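 After a 24 h incubation with test chemical, transfected HepG2 cells carrying NR-Gal4 fusions and GAL4-UAS reporter transcription units yield RNA whose reporter cDNA is FAM-labelled, HpaI-cut and sized by capillary electrophoresis; increases over DMSO are scored.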

Read-out in test [4]: E-selectin (Homo sapiens) (UniProt P16581)
Put plainly: BSK_3C_Eselectin: BioMAP Diversity Plus: 3C Assay for Eselectin Biomarker Activity (AID 2283015).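 As to outcome: cell surface E-selectin protein quantified by ELISA 24 h after dosing.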 The settings on record: primary human endothelial cells (HUVEC); actives raise or lower the signal. The essentials: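 ELISA read-out of E-selectin on endothelial monolayers after 24 h chemical treatment. Human umbilical vein primary cells served as the system, with DMSO defining baseline activity for bidirectional fitting.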

Read-out in test [5]: Interleukin-1 alpha (IL1a), IL1A (gene 3552)
Put plainly: BSK_BE3C_IL1a: BioMAP Diversity Plus: BE3C Assay for Interleukin-1 alpha (IL1a) Biomarker Activity (AID 2283016). The conditions noted are these: primary human bronchial epithelial cells; actives raise or lower the signal. The procedure, abridged:
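Measured in human lung primary bronchial epithelial cells: IL-1a by ELISA at 24 h after dosing, with bidirectional fitting against DMSO.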

Read-out in test [6]: Monocyte Chemoattractant Protein-1 (MCP1), CCL2 (gene 6347)
Put plainly: BSK_3C_MCP1: BioMAP Diversity Plus: 3C Assay for Monocyte Chemoattractant Protein-1 (MCP1) Biomarker Activity (AID 2283017). The settings on record: primary human endothelial cells (HUVEC); actives raise or lower the signal. The essentials: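 ELISA read-out of MCP-1 from human umbilical vein endothelial cell cultures harvested 24 h post-dosing. Gain or loss of signal was fitted relative to DMSO.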

Read-out in test [7]: Monocyte Chemoattractant Protein-1 (MCP1), CCL2 (gene 6347)
Put plainly: BSK_4H_MCP1: BioMAP Diversity Plus: 4H Assay for Monocyte Chemoattractant Protein-1 (MCP1) Biomarker Activity (AID 2283018). The conditions noted are these: primary human endothelial cells (HUVEC); actives raise or lower the signal. The essentials:
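Primary human umbilical vein endothelium is exposed to chemical for 24 h before MCP-1 is assayed by ELISA. Concentration-response fitted bidirectionally relative to DMSO.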

Read-out in test [8]: Human Leukocyte Antigen - DR isotype (HLADR), HLA-DRA (gene 3122)
Kind of test: BSK_3C_HLADR: BioMAP Diversity Plus: 3C Assay for Human Leukocyte Antigen - DR isotype (HLADR) Biomarker Activity (AID 2283019). The settings on record: primary human endothelial cells (HUVEC); actives raise or lower the signal. The essentials: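 ELISA readout of surface HLA-DR on human umbilical vein endothelium, taken 24 h after chemical treatment. Gain- and loss-of-signal were both fitted relative to DMSO.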

Read-out in test [9]: Interleukin-8 (IL8), CXCL8 (gene 3576)
Kind of test: BSK_3C_IL8: BioMAP Diversity Plus: 3C Assay for Interleukin-8 (IL8) Biomarker Activity (AID 2283020). The settings on record: primary human endothelial cells (HUVEC); actives raise or lower the signal. The procedure, abridged:
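Using DMSO-treated wells as the baseline, bidirectional curve fitting was applied to ELISA-measured IL-8 from human umbilical vein endothelial cultures sampled 24 h after compound addition.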

Read-out in test [10]: Monokine induced gamma interferon (MIG), CXCL9 (gene 4283)
Kind of test: BSK_3C_MIG: BioMAP Diversity Plus: 3C Assay for Monokine induced gamma interferon (MIG) Biomarker Activity (AID 2283021).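 As to AC50: MIG protein level measured by immunoassay in the treated endothelial cultures.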 The settings on record: primary human endothelial cells (HUVEC); actives raise or lower the signal. The essentials:
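ELISA-measured MIG in dosed HUVEC 3C cultures at 24 h, analysed by bidirectional fitting with DMSO defining baseline activity.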

Test [11] addresses human Vitamin D Receptor (VDR), VDR (gene 7421) (UniProt P11473). Kind of test: ATG_VDR_TRANS: Attagene TRANS-FACTORIAL HepG2 Assay for human Vitamin D Receptor (VDR) (AID 2283022; active = hit-call score of the fitted dose curve at least 0.9, where 1 is the maximum). The procedure, abridged:
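Steps: transfect HepG2 with GAL4-UAS-driven reporter constructs; dose compounds 24 h; isolate RNA, reverse-transcribe, PCR-amplify with 6-FAM-labelled primer extension and HpaI digestion; quantify fragments by capillary electrophoresis relative to DMSO.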

Test [12] can be described thus: BSK_3C_SRB: Viability Assessment in the BioMAP Diversity Plus: 3C Assay (AID 2283023).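 Also: fitted both ways against DMSO so a hit may be signal rise or drop.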 The conditions noted are these: primary human endothelial cells (HUVEC). The essentials: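 Absorbance at 560 nm of sulforhodamine B-stained (0.1%) total protein served as a cytotoxicity readout in human umbilical vein endothelial cells, 24 h after chemical treatment. Signal was fitted bidirectionally relative to DMSO.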

Read-out in test [13]: Matrix Metallopeptidase 1 (MMP1), MMP1 (gene 4312)
Put plainly: BSK_BE3C_MMP1: BioMAP Diversity Plus: BE3C Assay for Matrix Metallopeptidase 1 (MMP1) Biomarker Activity (AID 2283024). The settings on record: primary human bronchial epithelial cells; actives raise or lower the signal. The essentials: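 In this multiplexed primary-cell system, human bronchial epithelium received chemicals for 24 h before an ELISA for MMP1. Values reflect bidirectional fits normalised to the DMSO baseline.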

Test [14] can be described thus: BSK_3C_Vis: BioMAP Diversity Plus: 3C Assay for Morphology Visualization (AID 2283025).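 Also: fitted both ways so gain or loss versus DMSO counts.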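 As to AC50: light microscopy image of cell morphology used as background control.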 The settings on record: primary human endothelial cells (HUVEC). The procedure, abridged:
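Light-microscopy morphology readout, 24 h exposure, human primary umbilical vein endothelium; analysed relative to DMSO with bidirectional fitting.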

Read-out in test [15]: Pselectin, SELP (gene 6403)
Kind of test: BSK_4H_Pselectin: BioMAP Diversity Plus: 4H Assay for Pselectin Biomarker Activity (AID 2283026). The settings on record: primary human endothelial cells (HUVEC); actives raise or lower the signal. The procedure, abridged: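 Bidirectional fits against DMSO gave the endpoint. Cells: primary human umbilical vein endothelium, chemical-treated for 24 h before ELISA detection of P-selectin.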

Test [16] can be described thus: BSK_4H_SRB: Viability Assessment in the BioMAP Diversity Plus: 4H Assay (AID 2283027).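 Also: cells exposed to compound for 24 h before staining.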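 As to AC50: curves fitted both ways versus DMSO so AC50 may be loss or gain.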 The settings on record: primary human endothelial cells (HUVEC). The essentials:
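Cytotoxicity readout: sulforhodamine B (0.1%) staining of total protein after 10% TCA fixation, measured at 560 nm in human umbilical vein endothelium at 24 h. DMSO set the baseline; fitting was bidirectional.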

The nature of test [17]: BSK_BE3C_SRB: Viability Assessment in the BioMAP Diversity Plus: BE3C Assay (AID 2283028).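 As to AC50: fitted both ways so AC50 may mark signal gain or loss versus DMSO.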 The settings on record: primary human bronchial epithelial cells. The essentials: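 Cells (human bronchial epithelial, primary) are treated with chemicals, and after 24 h the parallel cultures are fixed in 10% TCA. These are then stained with 0.1% SRB and read at 560 nm. Gain or loss of signal is fitted relative to DMSO.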

Read-out in test [18]: Thrombomodulin, THBD (gene 7056)
Kind of test: BSK_3C_Thrombomodulin: BioMAP Diversity Plus: 3C Assay for Thrombomodulin Biomarker Activity (AID 2283029). The settings on record: primary human endothelial cells (HUVEC); actives raise or lower the signal. The procedure, abridged: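 In a multiplexed primary-cell system, human umbilical vein endothelium received chemical and was assayed 24 h later for thrombomodulin by ELISA. Parallel cultures were SRB-stained (0.1% SRB after 10% TCA fixation, read at 560 nm) to flag cytotoxicity.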

In test [19] the target is human RAR-related Orphan Receptor gamma (RORg), RORC (gene 6097) (UniProt P51449). Kind of test: ATG_RORg_TRANS: Attagene TRANS-FACTORIAL HepG2 Assay for human RAR-related Orphan Receptor gamma (RORg) (AID 2283011; active = hit-call score of the fitted dose curve at least 0.9, where 1 is the maximum). The essentials:
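First, HepG2 liver cells were transfected with GAL4-UAS-driven reporter constructs and the RORg-Gal4 fusion. Next, they were treated with chemical for 24 h. Finally, reporter mRNA was quantified by RT-PCR and capillary electrophoresis, with upward activity fitted against DMSO.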

Test [20] addresses human Thyroid Receptor alpha (THRa1), THRA (gene 7067) (UniProt P10827). Kind of test: ATG_THRa1_TRANS: Attagene TRANS-FACTORIAL HepG2 Assay for human Thyroid Receptor alpha (THRa1) (AID 2283014; active = hit-call score of the fitted dose curve at least 0.9, where 1 is the maximum). The essentials: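 Reporter transcript induction, read by capillary electrophoresis of 6-FAM-labelled RT-PCR products, reflects activity of a transfected THRa1-Gal4 fusion in HepG2 liver cells. Cells were dosed for 24 h; activity was fitted in the positive direction against DMSO.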

human Vitamin D Receptor (VDR), VDR (gene 7421), sequence (P11473 whole entry, looked up, the tested form may be a part): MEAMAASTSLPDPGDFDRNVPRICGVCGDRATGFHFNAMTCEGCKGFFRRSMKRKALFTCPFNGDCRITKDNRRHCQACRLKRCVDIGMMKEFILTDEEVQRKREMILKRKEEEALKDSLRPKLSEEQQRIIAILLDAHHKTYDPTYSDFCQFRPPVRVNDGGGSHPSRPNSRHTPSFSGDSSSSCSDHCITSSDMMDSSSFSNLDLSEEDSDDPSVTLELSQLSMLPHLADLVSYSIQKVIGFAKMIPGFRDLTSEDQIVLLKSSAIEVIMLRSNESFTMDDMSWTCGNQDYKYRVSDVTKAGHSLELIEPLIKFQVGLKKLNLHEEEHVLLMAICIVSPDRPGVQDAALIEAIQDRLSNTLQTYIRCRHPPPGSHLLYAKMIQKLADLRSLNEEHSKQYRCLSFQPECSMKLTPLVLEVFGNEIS
human Retinoic Acid Receptor gamma (RARg), RARG (gene 5916), sequence (P13631 whole entry, looked up, the tested form may be a part): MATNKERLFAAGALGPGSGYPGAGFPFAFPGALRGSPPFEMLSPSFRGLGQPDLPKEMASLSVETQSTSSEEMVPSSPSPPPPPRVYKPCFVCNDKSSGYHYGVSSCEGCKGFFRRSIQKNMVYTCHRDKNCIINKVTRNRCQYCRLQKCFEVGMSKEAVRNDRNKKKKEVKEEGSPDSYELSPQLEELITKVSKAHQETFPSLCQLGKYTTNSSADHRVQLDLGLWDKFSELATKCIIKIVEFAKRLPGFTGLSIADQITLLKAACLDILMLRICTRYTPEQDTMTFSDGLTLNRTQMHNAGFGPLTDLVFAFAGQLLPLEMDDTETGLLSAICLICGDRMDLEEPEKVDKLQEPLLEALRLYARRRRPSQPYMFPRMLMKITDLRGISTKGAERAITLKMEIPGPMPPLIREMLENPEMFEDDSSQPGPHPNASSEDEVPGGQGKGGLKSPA
E-selectin (Homo sapiens), sequence (P16581 whole entry, looked up): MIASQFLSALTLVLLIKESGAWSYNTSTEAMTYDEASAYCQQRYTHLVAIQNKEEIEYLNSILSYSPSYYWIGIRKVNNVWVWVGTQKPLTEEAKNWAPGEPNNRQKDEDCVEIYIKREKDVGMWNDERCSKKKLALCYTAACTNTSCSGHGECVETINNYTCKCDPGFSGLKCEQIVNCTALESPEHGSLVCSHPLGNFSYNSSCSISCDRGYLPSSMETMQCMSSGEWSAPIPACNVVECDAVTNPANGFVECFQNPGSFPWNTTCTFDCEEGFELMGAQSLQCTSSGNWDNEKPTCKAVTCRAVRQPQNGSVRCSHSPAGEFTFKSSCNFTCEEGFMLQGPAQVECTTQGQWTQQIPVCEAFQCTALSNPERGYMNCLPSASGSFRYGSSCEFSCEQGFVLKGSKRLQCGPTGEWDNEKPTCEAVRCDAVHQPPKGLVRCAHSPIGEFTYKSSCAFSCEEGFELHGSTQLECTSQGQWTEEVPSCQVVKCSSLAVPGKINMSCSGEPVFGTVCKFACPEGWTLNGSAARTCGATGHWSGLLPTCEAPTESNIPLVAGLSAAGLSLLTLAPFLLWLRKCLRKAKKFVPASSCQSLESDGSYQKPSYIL
human Retinoid X Receptor beta (RXRb), RXRB (gene 6257), sequence (P28702 whole entry, looked up, the tested form may be a part): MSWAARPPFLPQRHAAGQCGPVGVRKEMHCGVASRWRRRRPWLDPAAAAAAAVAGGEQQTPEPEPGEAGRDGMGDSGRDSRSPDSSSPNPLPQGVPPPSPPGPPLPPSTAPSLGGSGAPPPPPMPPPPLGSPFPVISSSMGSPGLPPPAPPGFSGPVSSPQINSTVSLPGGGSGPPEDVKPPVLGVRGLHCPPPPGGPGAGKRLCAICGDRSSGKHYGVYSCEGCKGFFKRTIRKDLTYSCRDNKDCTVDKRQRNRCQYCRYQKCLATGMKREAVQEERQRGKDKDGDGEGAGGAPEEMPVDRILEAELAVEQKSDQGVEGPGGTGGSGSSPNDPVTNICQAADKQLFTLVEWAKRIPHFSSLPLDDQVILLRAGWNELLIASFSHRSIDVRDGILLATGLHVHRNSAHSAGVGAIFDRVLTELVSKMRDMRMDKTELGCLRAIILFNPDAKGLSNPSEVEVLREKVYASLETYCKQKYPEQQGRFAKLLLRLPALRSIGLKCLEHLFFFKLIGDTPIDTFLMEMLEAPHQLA
human Thyroid Receptor alpha (THRa1), THRA (gene 7067), sequence (P10827 whole entry, looked up, the tested form may be a part): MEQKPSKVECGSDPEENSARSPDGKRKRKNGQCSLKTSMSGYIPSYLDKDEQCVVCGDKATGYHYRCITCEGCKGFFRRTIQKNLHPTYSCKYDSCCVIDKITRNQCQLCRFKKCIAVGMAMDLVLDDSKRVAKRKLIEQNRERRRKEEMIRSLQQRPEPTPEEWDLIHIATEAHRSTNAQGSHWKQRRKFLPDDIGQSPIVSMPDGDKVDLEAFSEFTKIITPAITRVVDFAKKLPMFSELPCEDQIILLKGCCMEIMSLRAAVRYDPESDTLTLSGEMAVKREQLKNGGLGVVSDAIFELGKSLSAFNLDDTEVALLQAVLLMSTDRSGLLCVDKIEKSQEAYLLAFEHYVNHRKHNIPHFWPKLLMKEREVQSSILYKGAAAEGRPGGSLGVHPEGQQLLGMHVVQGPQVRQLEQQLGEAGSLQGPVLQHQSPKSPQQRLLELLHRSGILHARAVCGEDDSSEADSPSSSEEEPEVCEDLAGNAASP
Retinoic acid receptor RXR-alpha (Homo sapiens), sequence (P19793 whole entry, looked up, the tested form may be a part): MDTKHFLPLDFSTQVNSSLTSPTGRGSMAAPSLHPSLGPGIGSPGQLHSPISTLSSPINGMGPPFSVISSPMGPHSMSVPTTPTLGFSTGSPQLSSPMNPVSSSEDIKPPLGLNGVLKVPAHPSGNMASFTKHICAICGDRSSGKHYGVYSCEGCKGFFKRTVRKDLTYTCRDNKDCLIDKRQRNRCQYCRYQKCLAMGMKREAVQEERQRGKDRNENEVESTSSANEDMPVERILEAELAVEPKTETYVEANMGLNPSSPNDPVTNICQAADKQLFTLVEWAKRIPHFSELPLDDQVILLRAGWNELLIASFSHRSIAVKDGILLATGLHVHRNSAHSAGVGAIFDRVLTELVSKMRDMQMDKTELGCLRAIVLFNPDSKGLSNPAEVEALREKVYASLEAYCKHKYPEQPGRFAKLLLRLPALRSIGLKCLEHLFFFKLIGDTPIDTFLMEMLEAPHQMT
human RAR-related Orphan Receptor gamma (RORg), RORC (gene 6097), sequence (P51449 whole entry, looked up, the tested form may be a part): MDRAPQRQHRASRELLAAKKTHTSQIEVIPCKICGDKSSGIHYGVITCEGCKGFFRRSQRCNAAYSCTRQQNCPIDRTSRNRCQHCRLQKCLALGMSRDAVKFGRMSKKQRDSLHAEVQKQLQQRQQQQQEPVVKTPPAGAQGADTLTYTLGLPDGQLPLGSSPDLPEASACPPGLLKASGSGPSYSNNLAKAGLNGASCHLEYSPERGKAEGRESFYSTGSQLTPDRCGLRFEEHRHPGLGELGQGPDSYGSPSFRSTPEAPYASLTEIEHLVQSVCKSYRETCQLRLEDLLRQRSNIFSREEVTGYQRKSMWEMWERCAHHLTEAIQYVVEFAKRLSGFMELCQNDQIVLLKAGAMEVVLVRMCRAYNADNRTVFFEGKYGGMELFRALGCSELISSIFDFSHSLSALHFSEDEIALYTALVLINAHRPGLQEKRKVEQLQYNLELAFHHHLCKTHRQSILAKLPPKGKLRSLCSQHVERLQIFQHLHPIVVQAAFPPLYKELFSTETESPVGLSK

On to `CC1COC(Cn2cncn2)(c2ccc(Oc3ccc(Cl)cc3)cc2Cl)O1` (centres undefined), for which the result in [1], in [2], in [3], in [11] and in [18] was inactive. The AC50 was 24.8 µM (active) in test [4]; 36 µM (active) in test [5]; 36.8 µM (active) in test [6]; 15.3 µM (active) in test [7]; 30.3 µM (active) in [8]; 28.6 µM (active) in test [9]. Moreover, the AC50 is 33.4 µM (active) in test [10]; 20.8 µM (active) in [12]; 32.2 µM (active) in test [13]; 37.2 µM (active) in [14]; 24.7 µM (active) in test [15]; 26.9 µM (active) in test [16]. For the same compound, the AC50 in test [17] was 31 µM (active).

Regarding `C=CC1(C)OC(=O)N(c2cc(Cl)cc(Cl)c2)C1=O` (centres undefined), the result in test [19], in test [2], in test [3], in test [20], in test [4] and in test [5] was inactive. Besides, the result in test [6], in [8], in [9], in test [10], in test [11] and in test [12] was inactive. The outcome in [13], in test [14], in [15], in test [16], in test [17] and in [18] was inactive.

For the compound `COc1cnc(OC)n2nc(NS(=O)(=O)c3c(OCC(F)F)cccc3C(F)(F)F)nc12`, the compound was classed as inactive in test [19], in [2], in test [3], in [20], in test [4] and in test [5]. Also, the result in test [6], in test [7], in test [8], in test [9], in [10] and in test [12] was inactive. For the same compound, the outcome in [13], in test [14], in test [15], in test [16], in test [17] and in test [18] was inactive. Further, the AC50 in test [9] was 0.016 µM (active).

Take `CC(Oc1ccc(Cl)cc1Cl)C(=O)O` (centres undefined): the compound was classed as inactive in [1], in [2], in [3], in test [4], in test [5] and in [6]. Besides, the result in test [7], in [8], in test [9], in test [10], in test [12] and in test [13] was inactive. Further, the result in [14], in [15], in test [16], in [17] and in [18] was inactive.

Take `CCON=C(CC)C1=C(O)CC(c2c(C)cc(C)cc2C)CC1=O` (centres undefined): the call in test [1], in test [3], in test [4], in test [5], in test [6] and in [8] was inactive. Moreover, the result in [9], in test [10], in test [12], in test [13], in test [14] and in [15] was inactive. The result in test [16], in test [17] and in test [18] was inactive.

Take `CNC(=S)S`: the outcome in test [19], in test [2], in test [3], in [5], in test [6] and in test [9] was inactive. For the same compound, the outcome in test [10], in test [11], in test [13], in test [15], in test [17] and in test [18] was inactive. The AC50 in [4] is 12.8 µM (active); in test [8] it was 20 µM (active); in test [12], 13.3 µM (active); in test [14] it was 13.2 µM (active); in test [16], 20 µM (active).
